Source: PubChem BioAssay AID1159580 (chemical genetic matrix, 2015)
Values joined by “and” are separate entries in the source; they are usually repeats but may differ in a detail not shown here. Equal values may be shown once. About 2,000 (36%) of roughly 5,500 compounds were called active. Inconclusive results (about 18%) are left out. Cut-off read from the data, not from the text of the source: active = normalized growth mostly below about 0.91 (no sharp cut-off); inconclusive = no clear call, values can overlap the other calls; inactive = mostly above about 0.92. Some of the results follow. More than one record can exist for a structure, and the calls need not agree.

Experiment: chemical genetic growth profiling, strain panel (AID 1159580);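 note: tested at 20 µM; growth read once vehicle control cultures reached saturation at 30 °C; 1 = growth at the plate median or of vehicle wells; lower values mean less growth of the strain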
Details: S. cerevisiae deletion strains, growth OD

Measured: normalized growth

Clc1ccccc1C(c1ccccc1)(c1ccccc1)n1ccnc1
inactive: locus YOL012C, strain htz1 0.23
active: locus YAL013W, strain DEP1, stronger effect = lower value 0.0556 and 0.0854 | locus YAL021C, strain ccr4, stronger effect = lower value 0.0659 | locus YAL026C, strain drs2, stronger effect = lower value 0.0665 | locus YAL030W, strain snc1, stronger effect = lower value 0.0563 | locus YAL040C, strain CLN3, stronger effect = lower value 0.613 | locus YBL061C, strain skt5, stronger effect = lower value 0.0604 | locus YBR009C, strain hhf1, stronger effect = lower value 0.0704 | locus YBR021W, strain FUR4, stronger effect = lower value 0.0896 | locus YBR023C, strain chs3, stronger effect = lower value 0.0661 | locus YBR171W, strain sec66, stronger effect = lower value 0.0777 | locus YBR229C, strain ROT2, stronger effect = lower value 0.0472 | locus YBR231C, strain swc5, stronger effect = lower value 0.0624 | locus YBR279W, strain paf1, stronger effect = lower value 0.0598 | locus YCL011C, strain gbp2, stronger effect = lower value 0.0573 | locus YCL016C, strain dcc1, stronger effect = lower value 0.066 | locus YCL029C, strain bik1, stronger effect = lower value 0.0623 | locus YCL061C, strain MRC1, stronger effect = lower value 0.0642 | locus YCL069W, strain vba3, stronger effect = lower value 0.0627 | locus YCR088W, strain abp1, stronger effect = lower value 0.0657 | locus YDL005C, strain med2, stronger effect = lower value 0.0759 | locus YDL035C, strain GPR1, stronger effect = lower value 0.0497 | locus YDL040C, strain nat1, stronger effect = lower value 0.058 | locus YDL074C, strain BRE1, stronger effect = lower value 0.0785 | locus YDL101C, strain DUN1, stronger effect = lower value 0.0582 | locus YDL134C, strain PPH21, stronger effect = lower value 0.0506 | locus YDL185W, strain tfp1, stronger effect = lower value 0.0604 | locus YDL192W, strain arf1, stronger effect = lower value 0.0622 | locus YDR001C, strain nth1, stronger effect = lower value 0.0587 | locus YDR069C, strain doa4, stronger effect = lower value 0.0629 | locus YDR101C, strain arx1, stronger effect = lower value 0.0588 | locus YDR137W, strain rgp1, stronger effect = lower value 0.103 | locus YDR150W, strain NUM1, stronger effect = lower value 0.0555 | locus YDR159W, strain sac3, stronger effect = lower value 0.0888 | locus YDR162C, strain NBP2, stronger effect = lower value 0.0501 | locus YDR195W, strain ref2 0.125 | locus YDR297W, strain sur2, stronger effect = lower value 0.0578 | locus YDR318W, strain mcm21, stronger effect = lower value 0.0626 | locus YDR334W, strain swr1, stronger effect = lower value 0.0633 | locus YDR335W, strain msn5, stronger effect = lower value 0.0619 | locus YDR388W, stronger effect = lower value 0.0576 | locus YDR392W, strain spt3, stronger effect = lower value 0.0716 | locus YDR502C, strain sam2, stronger effect = lower value 0.0632 | locus YEL003W, strain gim4, stronger effect = lower value 0.0556 | locus YEL037C, strain rad23, stronger effect = lower value 0.0574 | locus YEL061C, strain CIN8 (second series), stronger effect = lower value 0.0638 | locus YEL061C, strain CIN8, stronger effect = lower value 0.0506 | locus YER002W, strain NOP16, stronger effect = lower value 0.0949 | locus YER015W, strain faa2, stronger effect = lower value 0.0658 | locus YER016W, strain bim1, stronger effect = lower value 0.0637 | locus YER110C, stronger effect = lower value 0.0769 | locus YER111C, strain swi4, stronger effect = lower value 0.0727 | locus YER155C, strain BEM2 (second series), stronger effect = lower value 0.0917 | locus YER155C, strain BEM2, stronger effect = lower value 0.0644 | locus YER167W, strain BCK2, stronger effect = lower value 0.0514 | locus YFR010W, strain ubp6, stronger effect = lower value 0.0718 | locus YGL078C, strain dbp3, stronger effect = lower value 0.0828 | locus YGL086W, strain mad1, stronger effect = lower value 0.0584 | locus YGL167C, strain pmr1, stronger effect = lower value 0.0741 | locus YGL173C, strain kem1, stronger effect = lower value 0.07 | locus YGL227W, strain vid30, stronger effect = lower value 0.0633 | locus YGL240W, strain doc1, stronger effect = lower value 0.0729 | locus YGL248W, strain PDE1, stronger effect = lower value 0.0484 | locus YGL253W, strain hxk2, stronger effect = lower value 0.0556 | locus YGR078C, strain PAC10, stronger effect = lower value 0.0496 | locus YGR135W, strain pre9, stronger effect = lower value 0.0631 | locus YGR252W, strain gcn5, stronger effect = lower value 0.165 | locus YHR013C, strain ard1, stronger effect = lower value 0.105 | locus YHR027C, strain rpn1, stronger effect = lower value 0.0633 | locus YHR030C, strain SLT2, stronger effect = lower value 0.0505 and 0.1 | locus YHR079C, strain IRE1 (second series), stronger effect = lower value 0.0577 | locus YHR079C, strain IRE1, stronger effect = lower value 0.135 | locus YHR094C, strain hxt1, stronger effect = lower value 0.059 | locus YHR129C, strain ARP1, stronger effect = lower value 0.0557 | locus YHR142W, strain chs7, stronger effect = lower value 0.0738 | locus YHR200W, strain rpn10, stronger effect = lower value 0.0614 | locus YIL066C, strain RNR3, stronger effect = lower value 0.0483 | locus YIL073C, strain SPO22, stronger effect = lower value 0.112 | locus YIL125W, strain kgd1, stronger effect = lower value 0.0895 | locus YIR030C, strain dcg1, stronger effect = lower value 0.0606 | locus YJL092W, strain hpr5, stronger effect = lower value 0.0611 | locus YJL095W, strain BCK1 (second series), stronger effect = lower value 0.059 | locus YJL095W, strain BCK1, stronger effect = lower value 0.0611 and 0.105 | locus YJL115W, strain asf1, stronger effect = lower value 0.0739 | locus YJL129C, strain trk1, stronger effect = lower value 0.0834 | locus YJL134W, strain LCB3, stronger effect = lower value 0.0474 | locus YJL154C, strain vps35, stronger effect = lower value 0.0614 | locus YJL164C, strain tpk1, stronger effect = lower value 0.0678 | locus YJL166W, strain qcr8, stronger effect = lower value 0.064 | locus YJL168C, strain set2, stronger effect = lower value 0.0596 | locus YJL187C, strain SWE1 (second series), stronger effect = lower value 0.0488 | locus YJR043C, strain POL32, stronger effect = lower value 0.0648 | locus YJR066W, strain TOR1, stronger effect = lower value 0.016 | locus YKL009W, strain mrt4, stronger effect = lower value 0.0996 | locus YKL068W, stronger effect = lower value 0.0901 | locus YKL085W, strain MDH1 (second series), stronger effect = lower value 0.0744 | locus YKL085W, strain MDH1, stronger effect = lower value 0.0744 | locus YKL160W, strain elf1, stronger effect = lower value 0.0633 | locus YKR001C, strain vps1, stronger effect = lower value 0.0631 | locus YKR026C, strain gcn3, stronger effect = lower value 0.0593 | locus YKR091W, strain srl3, stronger effect = lower value 0.0594 | locus YLL001W, strain dnm1, stronger effect = lower value 0.0628 | locus YLL026W, stronger effect = lower value 0.0716 | locus YLL041C, strain sdh2, stronger effect = lower value 0.0574 | locus YLR027C, strain aat2, stronger effect = lower value 0.0566 | locus YLR039C, strain RIC1, stronger effect = lower value 0.0954 | locus YLR058C, strain SHM2, stronger effect = lower value 0.048 | locus YLR102C, strain apc9, stronger effect = lower value 0.0623 | locus YLR113W, strain HOG1, stronger effect = lower value 0.156 | locus YLR221C, strain rsa3, stronger effect = lower value 0.0591 | locus YLR258W, strain gsy2, stronger effect = lower value 0.0599 | locus YLR262C, strain YPT6 (second series), stronger effect = lower value 0.0778 | locus YLR262C, strain YPT6, stronger effect = lower value 0.109 | locus YLR268W, strain sec22, stronger effect = lower value 0.0686 | locus YLR320W, strain mms22, stronger effect = lower value 0.0761 | locus YLR330W, strain CHS5, stronger effect = lower value 0.0528 | locus YLR342W, strain FKS1 (second series), stronger effect = lower value 0.0674 | locus YLR342W, strain FKS1, stronger effect = lower value 0.0672 | locus YLR357W, strain rsc2, stronger effect = lower value 0.126 | locus YLR370C, strain arc18, stronger effect = lower value 0.0649 | locus YLR371W, strain rom2, stronger effect = lower value 0.0633 | locus YLR384C, strain iki3, stronger effect = lower value 0.0655 | locus YLR418C, strain cdc73, stronger effect = lower value 0.0956 | locus YML016C, strain PPZ1, stronger effect = lower value 0.0479 | locus YML032C, strain rad52, stronger effect = lower value 0.0691 | locus YML120C, strain ndi1, stronger effect = lower value 0.058 | locus YML124C, strain tub3, stronger effect = lower value 0.0616 | locus YMR058W, strain fet3, stronger effect = lower value 0.0615 | locus YMR078C, strain ctf18, stronger effect = lower value 0.0734 | locus YMR125W, strain sto1, stronger effect = lower value 0.0678 | locus YMR129W, stronger effect = lower value 0.0585 | locus YMR205C, strain PFK2, stronger effect = lower value 0.0848 | locus YMR223W, strain ubp8, stronger effect = lower value 0.0652 | locus YMR231W, strain pep5, stronger effect = lower value 0.0713 | locus YMR307W, strain GAS1, stronger effect = lower value 0.125 | locus YNL067W, strain RPL9B, stronger effect = lower value 0.0471 | locus YNL071W, strain lat1, stronger effect = lower value 0.0635 | locus YNL153C, strain GIM3, stronger effect = lower value 0.695 | locus YNL175C, strain NOP13, stronger effect = lower value 0.0913 | locus YNL183C, strain NPR1, stronger effect = lower value -0.00509 | locus YNL197C, strain WHI3, stronger effect = lower value 0.0874 | locus YNL209W, strain ssb2, stronger effect = lower value 0.0647 | locus YNL224C, strain SQS1, stronger effect = lower value 0.109 | locus YNL233W, strain BNI4, stronger effect = lower value 0.0563 | locus YNL248C, strain rpa49, stronger effect = lower value 0.0733 | locus YNL250W, strain rad50, stronger effect = lower value 0.0869 | locus YNL271C, strain bni1, stronger effect = lower value 0.0905 | locus YNL298W, strain CLA4, stronger effect = lower value 0.0742 | locus YNL307C, strain MCK1, stronger effect = lower value 0.0679 | locus YNL322C, strain KRE1 (second series), stronger effect = lower value 0.0616 | locus YNR049C, strain mso1, stronger effect = lower value 0.0594 | locus YNR052C, strain pop2, stronger effect = lower value 0.0613 | locus YOL006C, strain TOP1, stronger effect = lower value 0.115 | locus YOL147C, strain pex11, stronger effect = lower value 0.0589 | locus YOR001W, strain rrp6, stronger effect = lower value 0.075 | locus YOR061W, strain CKA2, stronger effect = lower value 0.0463 | locus YOR069W, strain VPS5, stronger effect = lower value 0.0473 | locus YOR070C, strain gyp1, stronger effect = lower value 0.0595 | locus YOR080W, strain dia2, stronger effect = lower value 0.0658 | locus YOR083W, strain WHI5 (second series), stronger effect = lower value 0.0984 | locus YOR083W, strain WHI5, stronger effect = lower value 0.0702 | locus YOR106W, strain vam3, stronger effect = lower value 0.0682 | locus YOR136W, strain idh2, stronger effect = lower value 0.0727 | locus YOR144C, strain elg1, stronger effect = lower value 0.0577 | locus YOR184W, strain ser1, stronger effect = lower value 0.0702 | locus YOR231W, strain MKK1, stronger effect = lower value 0.117 | locus YOR265W, strain rbl2, stronger effect = lower value 0.0588 | locus YOR270C, strain vph1, stronger effect = lower value 0.092 | locus YOR290C, strain snf2, stronger effect = lower value 0.0637 | locus YOR316C, strain cot1, stronger effect = lower value 0.0603 | locus YPL051W, strain arl3, stronger effect = lower value 0.0647 | locus YPL055C, strain LGE1, stronger effect = lower value 0.0751 | locus YPL078C, strain atp4, stronger effect = lower value 0.0637 | locus YPL106C, strain sse1, stronger effect = lower value 0.0995 | locus YPL240C, strain hsp82, stronger effect = lower value 0.0582 | locus YPL256C, strain CLN2, stronger effect = lower value 0.127 | locus YPR119W, strain clb2, stronger effect = lower value 0.0642 | locus YPR141C, strain kar3, stronger effect = lower value 0.096 | locus YPR163C, strain tif3, stronger effect = lower value 0.0728 | locus YPR167C, strain met16, stronger effect = lower value 0.0634 | strain wtn01, stronger effect = lower value 0.0677
0.0559 (active) and 0.976 (inactive): locus YMR263W, strain SAP30, stronger effect = lower value
